Inconclusive results are not listed. The source made the active and inactive calls. Calls follow the shape of the dose curve; as a rule, active = well fitted curve in the direction sought with a large enough effect in the repeat runs; inconclusive = weak or mixed curves; inactive = no such curve, though single readings can be large; an effect the other way counts as inactive or inconclusive.
Experiments:
[1] = A CellTox Green Cytotoxicity Assay to monitor cytotoxicity in HepG2 cells - 24 hour (AID 1224878); also: nearly all actives have a fitted effect of over 45% in size; also: potency is read from the fitted curve at half-maximal effect
How it was run: (§1)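 Cells and non-lytic dye reagent are dispensed together (600 HepG2 cells/well) and incubated 5 h before DMSO compound transfer. Kinetic fluorescence is then recorded in the same wells during 40 h at 37 C.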

[2] = A CellTox Green Cytotoxicity Assay to monitor cytotoxicity in HepG2 cells - 40 hour (AID 1224879); also: nearly all actives have a fitted effect of over 40% in size; also: potency is read from the fitted curve at half-maximal effect
How it was run: as §1

[3] = qHTS RealTime-Glo MT Cell Viability Assay in HEK293 cells - 0 hour (AID 1224880); also: top concentration of the series differs between compounds; nearly all actives have a fitted effect of over 45% in size
How it was run: (§2)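 Real-time viability in HEK293: signal arises when living cells convert a prosubstrate for NanoLuc in the medium, so luminescence tracks viable cell number. Compound (23 nL, DMSO) added 5 h post-seeding; kinetic reads at 0–40 h, 37 C.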

[4] = A CellTox Green Cytotoxicity Assay to monitor cytotoxicity in HEK293 cells - 32 hour (AID 1224881); also: nearly all actives have a fitted effect of over 40% in size
How it was run: (§3)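 Cells (HEK293, 600/well) and dye reagent are dispensed together. After 5 h at 37 C, 23 nL compound is pinned in. Plates stay at 37 C for 40 h with fluorescence read at 0h, 8h, 16h, 24h, 32h and 40h.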

[5] = A CellTox Green Cytotoxicity Assay to monitor cytotoxicity in HepG2 cells - 32 hour (AID 1224883); also: nearly all actives have a fitted effect of over 50% in size
How it was run: as §1

[6] = A CellTox Green Cytotoxicity Assay to monitor cytotoxicity in HEK293 cells - 8 hour (AID 1224884); also: nearly all actives have a fitted effect of over 35% in size
How it was run: as §3

[7] = qHTS RealTime-Glo MT Cell Viability Assay in HepG2 cells - 16 hour (AID 1224885); also: nearly all actives have a fitted effect of over 50% in size
How it was run: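 Real-time, nonlytic viability: 600 HepG2 cells/well mixed with NanoLuc enzyme plus prosubstrate; 5 h settle, compound (DMSO) added by pintool; luminescence monitored over 40 h at 37 C.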

[8] = qHTS RealTime-Glo MT Cell Viability Assay in HEK293 cells - 24 hour (AID 1224886); also: top concentration of the series differs between compounds; nearly all actives have a fitted effect of over 50% in size
How it was run: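 Cells + reagent dispensed (600 cells/well, HEK293) → 5 h at 37 C/5% CO2 → 23 nL compound in DMSO pinned → 40 h at 37 C → luminescence read at 0, 8, 16, 24, 32, 40 h.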

[9] = qHTS RealTime-Glo MT Cell Viability Assay in HEK293 cells - 8 hour (AID 1224887); also: top concentration of the series differs between compounds; nearly all actives have a fitted effect of over 50% in size
How it was run: as §2

[10] = A CellTox Green Cytotoxicity Assay to monitor cytotoxicity in HepG2 cells - 0 hour (AID 1224882); also: nearly all actives have a fitted effect of over 35% in size
How it was run: as §1
% is scaled to controls: 0 for no effect and ±100 for the full control effect.

CC(=O)O[C@@H]1CC2CCC1(C)C2(C)C (stereo partly drawn)
inactive: Potency [1] | Potency [2] | Potency [3] | Potency [4] | Potency [5] | Potency [6] | outcome [7] | Potency [8] | Potency [9]

C/C(CC(C)C)=N\O
inactive: Potency [1] | Potency [2] | Potency [3] | Potency [4] | Potency [10] | Potency [6] | outcome [7] | Potency [8] | Potency [9]

CC(C)CCOC(=O)c1ccccc1
inactive: Potency [1] | Potency [2] | Potency [3] | Potency [4] | Potency [10] | Potency [6] | outcome [7] | Potency [8] | Potency [9]

OC1(c2ccc(Cl)cc2)CCNCC1
inactive: Potency [1] | Potency [2] | Potency [3] | Potency [4] | Potency [5] | Potency [6] | outcome [7] | Potency [8] | Potency [9]

CC1CCc2c(N3CCC(O)CC3)c(F)cc3c(=O)c(C(=O)O)cn1c23 (stereo not drawn)
inactive: Potency [1] | Potency [3] | Potency [4] | Potency [10] | Potency [5] | Potency [6] | outcome [7] | Potency [8] | Potency [9]

CC(C)OC(=O)OCOP(=O)(CO[C@H](C)Cn1cnc2c(N)ncnc21)OCOC(=O)OC(C)C
inactive: Potency [1] | Potency [3] | Potency [4] | Potency [10] | Potency [5] | Potency [6] | outcome [7] | Potency [8] | Potency [9]

CN(C)CC/C=C1/c2ccccc2COc2ccc(CC(=O)O)cc21
inactive: Potency [1] | Potency [2] | Potency [4] | Potency [10] | Potency [5] | Potency [6]

CC(=O)CCc1ccc(OC(C)=O)cc1
inactive: Potency [1] | Potency [3] | Potency [4] | Potency [10] | Potency [5] | Potency [6] | outcome [7] | Potency [8] | Potency [9]

CCC(C)C(=O)OCCc1ccccc1 (stereo not drawn)
inactive: Potency [1] | Potency [2] | Potency [3] | Potency [10] | Potency [6] | outcome [7] | Potency [8] | Potency [9]

O=C[O][Al]([O]C=O)[O]C=O
inactive: Potency [1] | Potency [2] | Potency [4] | Potency [10] | Potency [5] | outcome [7] | Potency [8]

CC(C)=CCC/C(C)=C/COC=O
inactive: Potency [1] | Potency [2] | Potency [3] | Potency [4] | Potency [6] | outcome [7] | Potency [8] | Potency [9]

CC(=O)Nc1ccc(OC(=O)c2ccccc2OC(C)=O)cc1
inactive: Potency [1] | Potency [2] | Potency [3] | Potency [10] | Potency [5] | Potency [6] | outcome [7] | Potency [8] | Potency [9]

CC(C)C[C@@H]1[C@H](c2ccccc2)OC(=O)N1CCCN1CCCCCC1
inactive: Potency [1] | Potency [2] | Potency [3] | Potency [4] | Potency [5] | Potency [6] | outcome [7] | Potency [9]

O=Cc1ccccc1Cl
inactive: Potency [1] | Potency [2] | Potency [3] | Potency [10] | Potency [5] | outcome [7] | Potency [8] | Potency [9]

CCCC(=O)OCCC(C)CCC=C(C)C (stereo not drawn)
inactive: Potency [1] | Potency [2] | Potency [4] | Potency [10] | Potency [5] | Potency [6] | outcome [7] | Potency [8] | Potency [9]

CC12CCC(C1)C(C)(C)C2O (stereo not drawn)
active: Potency [1] 2190 nM | Potency [2] 2190 nM
inactive: Potency [3] | Potency [10] | outcome [7] | Potency [9]

CCC(=O)CC
inactive: Potency [1] | Potency [2] | Potency [3] | Potency [4] | Potency [5] | Potency [6] | outcome [7] | Potency [8] | Potency [9]

CCOC(CN1CCN(CC(C)C(=O)c2ccccc2)CC1)c1ccccc1 (stereo not drawn)
inactive: cytotoxicity [1] -18.2% [at 15.8 µM] | activity change, negative = cytotoxicity [3] 0.0674% [at 15.8 µM] | cytotoxicity increase [4] -3.67% [at 15.8 µM] | cytotoxicity [10] -4.84% [at 15.8 µM] | cytotoxicity increase [5] -18.4% [at 15.8 µM] | cytotoxicity increase [6] -4.22% [at 15.8 µM] | activity change, negative = cytotoxic [7] 0.651% [at 15.8 µM]

O=[N+]([O-])c1c(Cl)cc(Cl)cc1Cl
inactive: Potency [1] | Potency [2] | Potency [3] | Potency [5] | Potency [6] | outcome [7] | Potency [8] | Potency [9]

CCCCCCC1(C)CCC(=O)O1 (stereo not drawn)
inactive: Potency [1] | Potency [3] | Potency [4] | Potency [10] | Potency [5] | Potency [6] | outcome [7] | Potency [8] | Potency [9]

Cc1cccc(Cl)c1
inactive: Potency [1] | Potency [3] | Potency [4] | Potency [10] | Potency [5] | Potency [6] | outcome [7] | Potency [8] | Potency [9]

C/C=C(\C)C(C)=O
inactive: Potency [1] | Potency [2] | Potency [4] | Potency [10] | Potency [5] | Potency [6] | outcome [7] | Potency [8] | Potency [9]

CC1=C(C(=O)O)N2C(=O)[C@@H](NC(=O)[C@H](N)c3ccccc3)[C@H]2SC1
inactive: Potency [1] | Potency [2] | Potency [3] | Potency [4] | Potency [6] | outcome [7] | Potency [8] | Potency [9]

[O]=[Mo](=[O])=[O]
inactive: cytotoxicity [1] -10.8% [at 15.8 µM] | cytotoxicity increase [2] -15% [at 15.8 µM] | cytotoxicity increase [4] -39.2% [at 15.8 µM] | cytotoxicity increase [5] -13.6% [at 15.8 µM] | cytotoxicity increase [6] -27.3% [at 15.8 µM] | activity change, negative = cytotoxic [7] 6.22% [at 15.8 µM]

CO[C@@]1(NC(=O)Cc2cccs2)C(=O)N2C(C(=O)O)=C(COC(N)=O)CS[C@@H]21
inactive: Potency [1] | Potency [2] | Potency [3] | Potency [4] | Potency [6] | outcome [7] | Potency [8] | Potency [9]

C=CCCCCCCCC
inactive: Potency [1] | Potency [2] | Potency [4] | Potency [5] | Potency [6] | outcome [7] | Potency [8] | Potency [9]

From PubChem BioAssay (Tox21)
